Bioassay records: PubChem, The Scripps Research Institute Molecular Screening Center
Shown is part of a subset that was picked to be rich in hits.
GBA activity up = increases beta-glucosidase activity in Gaucher fibroblasts; P04062; L444P Gaucher fibroblasts, 4-MU-glucoside fluorescence, 3 days; activation, % at 10 µM; 0.44% of 30,000 active; in the data active means activation above about 65%;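 further: 0% = vehicle wells and 100% = positive control wells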
Target sequence (P04062 whole entry L483P): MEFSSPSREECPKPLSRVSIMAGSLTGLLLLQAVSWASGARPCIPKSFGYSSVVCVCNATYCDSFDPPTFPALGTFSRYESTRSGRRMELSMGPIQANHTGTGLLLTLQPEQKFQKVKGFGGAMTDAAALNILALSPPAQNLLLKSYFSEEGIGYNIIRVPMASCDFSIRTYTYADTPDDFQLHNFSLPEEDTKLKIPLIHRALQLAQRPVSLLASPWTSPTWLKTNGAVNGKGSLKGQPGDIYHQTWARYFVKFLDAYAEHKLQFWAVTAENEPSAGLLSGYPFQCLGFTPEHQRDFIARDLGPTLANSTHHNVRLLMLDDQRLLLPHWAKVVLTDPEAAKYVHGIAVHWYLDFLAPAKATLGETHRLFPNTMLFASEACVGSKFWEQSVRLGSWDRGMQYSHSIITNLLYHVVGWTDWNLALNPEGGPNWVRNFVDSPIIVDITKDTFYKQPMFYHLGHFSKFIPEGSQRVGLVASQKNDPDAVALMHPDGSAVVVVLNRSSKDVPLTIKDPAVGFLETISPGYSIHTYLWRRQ
An asterisk follows results filed as active.

SMILES	GBA activity up
O=C(CCS(=O)(=O)c1cccc2nonc12)NCCc1ccccc1	-8.1
CCOC(=O)c1c(C)n(C)c2ccc(OCC(O)Cn3nc(C)c(Br)c3C)cc12 (stereo unspecified)	-18.2
O=C(Cc1cccs1)N1CCCC(c2nc3c(nnn3Cc3cccc(Cl)c3)c(=O)[nH]2)C1 (stereo unspecified)	0.1
CC1(C)NC(=O)N(c2ccccc2Cl)C1(C)NO (stereo unspecified)	2.4
COc1cccc(-c2cc(C(F)(F)F)nc(NCc3ccco3)n2)c1	105.7*
O=c1c2c3nc4ccccc4nc3n(CCN3CCOCC3)c2ncn1CCN1CCOCC1	5.7
NC(=O)C1CCN(C(=O)C2c3ccccc3C(=O)N3CCc4ccccc4C23)CC1 (stereo unspecified)	-23.3
COCCn1c(=N)c(C(=O)NCCc2ccc(OC)cc2)cc2c(=O)n3cccc(C)c3nc21	-23.9
COc1ccc(NC(=O)N(CCN2CCCC2)Cc2cc3cc(OC)c(OC)cc3[nH]c2=O)cc1	-3.4
Cn1c(=O)c2cc(S(=O)(=O)NCCC(=O)NCCC3=CCCCC3)ccc2n(C)c1=O	-34.0
CC1=C(C(=O)Nc2ccccc2)C(c2ccncc2)n2nnnc2N1 (stereo unspecified)	-5.8
O=C(CN1CCN(c2ccc(F)cc2)CC1)OCc1ccccc1	-10.2
CC1(C)CC(=O)C=C(Nc2ccccc2F)C1	0.4
CCOC(=O)C1=C(c2ccccc2)N2CCN=C2S1	-30.2
CC1=C(C(N)=O)C(c2cccnc2)n2nc(-c3cccc(C)c3)nc2N1 (stereo unspecified)	27.4
CC(CN(C)Cc1ccccc1)OC(=O)c1ccc2c(c1)OCCO2 (stereo unspecified)	-0.6
CCCC(=O)n1nc(-c2ccc(OC)cc2)nc1N	21.0
COc1ccc(CNC(=O)CN(CC2CCCO2)C(=O)CNS(=O)(=O)c2ccc(C)cc2)cc1 (stereo unspecified)	75.7*
O=C(CN1C(=O)c2ccccc2S1(=O)=O)NCCSC1CCCCC1	811.6*
Cc1cc2oc(=O)cc(COC(=O)c3cccc(N(C)C)c3)c2cc1C	-27.6
Cn1cc(/C(Cc2ccccc2)=N\O)c2ccccc21	4.0
c1ccc(Cn2c(SCc3nc4ccccc4s3)nnc2-c2ccco2)cc1	127.2*
CN(C)CCNC(=O)c1cc2cc(Br)ccc2oc1=O	-4.4
Cc1cccc2cc(CN(Cc3ccccc3)C(=O)N(C)C)c(=O)[nH]c12	-7.8
O=C(CSc1nnc(-c2cccs2)n1-c1ccccc1)N1CCc2ccccc21	-14.2
SMILES	GBA activity up
COc1ccc(S(=O)(=O)NCC(=O)N(CC(=O)NCC2CCCO2)c2ccccc2C)cc1 (stereo unspecified)	71.6*
COc1cccc(-n2c(SCC(=O)OC(C)C)nnc2-c2cccnc2)c1	-40.9
COc1ccccc1CC1(C)NC(=O)N(CC(=O)N2CC(C)OC(C)C2)C1=O (stereo unspecified)	-10.4
CCOc1ccc(-c2nc(-c3ccc(OC)cc3)no2)cc1OCC	1.4
O=C1Nc2ccccc2C(O)(C(=O)NCc2ccco2)N1c1ccc(Cl)cc1 (stereo unspecified)	-29.8
CN1CC(=O)N/C1=N\C(=O)Nc1ccc2c(c1)N(C)C(=O)CS2	-12.2
Cc1ccc(C(=O)CSc2nnc(-c3cccnc3)n2N)cc1	-20.0
CCCOCCOC(=O)C1=C(C)NC(=O)NC1c1cc(Cl)c(O)c(OC)c1 (stereo unspecified)	-7.5
CC(C)OC(=O)CSc1nnc(-c2cccnc2)n1N	67.3*
CN(c1ccccc1)S(=O)(=O)c1cc(C(=O)N2CCN(c3ccccn3)CC2)ccc1Cl	-3.6
CCOC(=O)CSc1nc(-c2ccc(OC)cc2)ns1	18.5
COc1ccccc1C(c1nnnn1C(C)(C)C)N1CCN(Cc2ccncc2)CC1 (stereo unspecified)	-0.3
COCCNC(=O)C(c1ccccc1)N(CCOC)C(=O)Cn1nnc2ccccc21 (stereo unspecified)	-7.0
CCC1C(=O)N=C(SCC(=O)Nc2cccc3ccccc23)NC1=O (stereo unspecified)	3.7
Cn1c(=O)n(C)c2cc(NC(=O)CSc3nnc(-c4ccccc4O)n3-c3ccccc3)ccc21	-6.3
O=C(CCCC(=O)N1CCCc2ccccc21)N1CCCc2ccccc21	-10.6
CC(OC(=O)c1cccs1)C(=O)NCc1cccs1 (stereo unspecified)	1.4
COc1ccc(NS(=O)(=O)c2cccc3cccnc23)cc1	-18.6
CCOC(=O)c1ccc(NC(=O)CSC2=NC(=O)C(CC)C(=O)N2)cc1 (stereo unspecified)	145.1*
Cc1nn(C(=O)c2ccccc2)c2c1C(=O)CC(C)(C)C2	-1.8
O=C(Nc1cccc(Cl)c1)Nc1nccs1	-49.4
O=C1Nc2ccccc2C(O)(C(=O)NC2CC2)N1c1ccc(Cl)c(Cl)c1 (stereo unspecified)	81.3*
CC(=O)N1CCc2cc(Br)cc(S(=O)(=O)NCCN3CCCCC3C)c21 (stereo unspecified)	78.4*
CCN1CCN(CCCNC(=O)C(NC(=O)C2CCC(C)CC2)C(C)C)CC1 (stereo unspecified)	12.0
COc1ccc(C(=O)n2nc(-c3ccccc3)nc2N)cc1OC	70.9*
SMILES	GBA activity up
C=CCn1c(-c2cc(OC)c(OC)c(OC)c2)n[nH]c1=S	-6.6
CCN1CCCC1CNC(=O)C(NC(=O)C1CCC(C)CC1)C(C)C (stereo unspecified)	-7.3
CCOc1ccccc1NC(=O)CSc1nnc(-c2ccccc2Cl)n1Cc1ccco1	4.5
O=C(CCS(=O)(=O)c1cccc2nonc12)N1CCCc2ccccc21	72.5*
CCOc1cc(-c2noc(-c3ccncc3)n2)cc(Br)c1OC	-0.5
CCn1nnc(-c2ccccc2NC(=O)C(F)(F)F)n1	10.0
CC(=O)N1CCc2cc(Br)cc(S(=O)(=O)NCCCN3CCCC(C)C3)c21 (stereo unspecified)	2.9
COc1ccc(CN(Cc2cc3cccc(C)c3[nH]c2=O)C(=O)N(C)C)cc1	72.3*
O=C(Oc1ccccc1)c1cc2ccccc2o1	-2.8
c1ccc(-n2cnnc2SCc2nc3ccccc3s2)cc1	-18.9
CCC(c1nnc(SCc2nc3ccccc3s2)n1Cc1ccccc1)N(C)C (stereo unspecified)	-0.1
CCOc1ccccc1C1C(C(N)=O)=C(C)Nc2nc(-c3cccc(C)c3)nn21 (stereo unspecified)	-37.5
O=C(O)c1ccc2c(c1)CC(c1ccccc1)OC2=O (stereo unspecified)	-20.7
O=C(NC1CCCCC1)C(c1cccs1)N(Cc1cccs1)C(=O)c1ccco1 (stereo unspecified)	-19.0
O=C(NCc1ccco1)c1cccc(-c2nnc(-c3ccccc3)o2)c1	-3.1
Cc1cc(-c2nnc(SCC(=O)NC3CCCC3)o2)no1	-13.8
COc1ccc(CNC(=O)CSc2nnnn2-c2ccc(O)cc2)cc1	-3.2
CC(CS(=O)(=O)c1cccc2cccnc12)N1CCCCC1 (stereo unspecified)	107.8*
